High-throughput results deposited in PubChem BioAssay by National Center for Advancing Translational Sciences (NCATS).
DT40 TDP1 no CPT – qHTS for Inhibitors of human tyrosyl-DNA phosphodiesterase 1 (TDP1): qHTS in cells in absence of CPT; 420,000 compounds, 15% hits; DT40 Tdp1-/- hTDP1 cells, no CPT, ATP luminescence, 48 h; Potency, µM (series often up to 46.2 µM), inactives show at the top dose activity change, negative = growth inhibition, actives largely listed as inhibitors; further: potency means the concentration at half of the fitted maximal effect; nearly all actives have a fitted effect of over 55% in size
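Growth of hTDP1-complemented DT40 Tdp1-knockout cells is measured by ATP luminescence after at least 48 hr compound exposure at 37 °C, with DMSO substituting for the 20 nM CPT used in the parallel screen.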
IL1B secr inh – inhibitors of inflammasome signaling (IL-1 beta secretion) | THP-1 LPS/ATP IL-1B secretion, AlphaLISA, 16 h; stronger effect = lower value | 360,000 compounds, 4.7% hits | activity change, % at 57.5 µM | AID 743279; in the data active means activity change below about -50%; inconclusive means mostly about -30% to -49%
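Secreted IL-1B measured by AlphaLISA bead assay after 16 h compound exposure of THP-1 cells; compounds (final up to 57.5 uM) added 1 h before LPS (250 ng/mL) and ATP (1.25 mM) stimulation; lower signal means less secretion.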
RORg inh – inhibitors of mouse ROR gamma transcriptional activity; P51450; Drosophila S2 Gal4-RORgamma UAS-luciferase reporter, 20 h; Potency, µM (top dose mostly 53.6 µM), for the others: top-dose activity change, negative = inhibition, usual class: inhibitors; 310,000 compounds, 5.4% hits; AID 2551; further: potency means the concentration at half of the fitted maximal effect; nearly all actives have a fitted effect of over 60% in size
Target sequence (P51450 whole entry, looked up, the tested form may be a part): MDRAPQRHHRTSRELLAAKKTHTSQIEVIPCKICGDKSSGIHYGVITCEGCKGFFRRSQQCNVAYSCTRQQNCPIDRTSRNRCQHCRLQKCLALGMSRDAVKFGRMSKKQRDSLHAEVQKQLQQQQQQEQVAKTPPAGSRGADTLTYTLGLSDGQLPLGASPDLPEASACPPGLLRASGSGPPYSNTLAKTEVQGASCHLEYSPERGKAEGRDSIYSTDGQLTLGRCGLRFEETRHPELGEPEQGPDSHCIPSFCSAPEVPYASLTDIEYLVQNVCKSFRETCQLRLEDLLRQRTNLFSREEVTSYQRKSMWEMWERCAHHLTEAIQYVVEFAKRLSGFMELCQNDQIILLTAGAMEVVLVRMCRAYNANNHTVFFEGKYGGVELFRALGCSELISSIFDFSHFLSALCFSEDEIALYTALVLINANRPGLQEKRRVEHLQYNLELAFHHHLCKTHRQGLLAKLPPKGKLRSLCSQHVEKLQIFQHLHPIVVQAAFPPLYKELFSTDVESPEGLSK
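Compounds are pin-transferred onto Drosophila Schneider cells expressing a copper-inducible Gal4–ROR gamma transactivation domain fusion. After 1 hr, copper sulfate is added to 700 uM final; luciferase is read 20 hr later.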
LDHA inh – LDHA (human) enzyme inhibition | purified LDHA, NADH/diaphorase-resazurin fluorescence; stronger effect = lower value | 480,000 compounds, 0.15% hits | AID 1347041 | P00338 | activity change, % (values are at about 110 or 230 µM); in the data active means activity change below about -30%; inconclusive means mostly about -25% to -30%;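 further: plate controls were DMSO wells for no effect and wells without enzyme for full effect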
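Resorufin fluorescence (ex540/em590), read at 0 and 20 min after diaphorase/resazurin addition, reports the NADH left after a 5 min room-temperature reaction of 2 nM human LDH5 with 0.06 mM NADH and 0.2 mM pyruvate.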
DT40 TDP1 CPT – DT40-hTDP1 cell growth loss with CPT; Potency, µM (top dose mostly 46.2 µM), inactives show at the top dose activity change, negative = growth inhibition, actives largely listed as inhibitors; 420,000 compounds, 12% hits; chicken DT40 Tdp1-/-;hTDP1 cells + 20 nM CPT, ATP luminescence, 48 h; further: potency means the concentration at half of the fitted maximal effect; nearly all actives have a fitted effect of over 55% in size
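Chicken DT40 Tdp1-/- cells stably complemented with human TDP1 were seeded at 400 cells/well in medium containing 20 nM camptothecin, exposed to pin-transferred compounds, and grown at 37 °C for at least 48 hr. Viability was read as ATP luminescence.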
Gal4-VP16 FLuc – Gal4-VP16 reporter inhibition counter-screen. Potency, µM (titrated, usually from 53.6 µM), for the others: top-dose activity, negative = inhibition, most hits filed as inhibitors. 310,000 compounds, 3.5% hits. Drosophila S2 Gal4-VP16 UAS-luciferase, luminescence, 20 h;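 further: Gal4-VP16 expression switched on by copper sulfate through the metallothionein promoter; potency means the concentration at half of the fitted maximal effect; nearly all actives have a fitted effect of over 50% in size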
* = called active by the depositor. Only some compounds are listed: those with a hit (about 18% of all), similar ones and a draw of the others. Unless noted, the call rests on the fitted dose curve; in most records, active means well fitted curve in the direction sought with a large enough effect; inconclusive means small, poorly fitted or top-dose-only effect, or another doubt; inactive means no such curve, though single readings can be large; an effect the other way counts as inactive or inconclusive. Unless noted, on the % scale 0 is the no-effect control and ±100 the full control effect.

What do the screens show for `CCN(CC)S(=O)(=O)c1cc(C(=O)Nc2ccncc2)ccc1Cl`?
DT40 TDP1 no CPT: 15.8µM*; IL1B secr inh: -56.0*; RORg inh: inconclusive; LDHA inh: -2.0; DT40 TDP1 CPT: 23.1µM*; Gal4-VP16 FLuc: inconclusive

What do the screens show for `COc1cccc(C2(c3cccc(OC)c3)CC2C(=O)Nc2cccc3ccccc23)c1` (stereo not drawn)?
DT40 TDP1 no CPT: 25.9µM*; IL1B secr inh: 15.6; RORg inh: -4.8%; LDHA inh: 6.4; DT40 TDP1 CPT: inconclusive; Gal4-VP16 FLuc: -14.4%

What do the screens show for `CCCCOc1ccc(C(=O)NCCS(=O)(=O)N2CCN(c3ccccc3OC)CC2)cc1`?
DT40 TDP1 no CPT: 7.31µM*; LDHA inh: -6.4; DT40 TDP1 CPT: 5.8µM*

Results for CCC(CO)NS(=O)(=O)c1ccc(Cl)c(Cl)c1Cl (stereo not drawn) ?
LDHA inh: -0.3

Results for COc1ccccc1NC(=O)C(=O)/C=C(\O)c1ccccc1 ?
DT40 TDP1 no CPT: 14.6µM*; RORg inh: inconclusive; LDHA inh: 1.5; DT40 TDP1 CPT: 14.6µM*; Gal4-VP16 FLuc: inconclusive

How did COC(=O)c1[nH]c2ccc(C)cc2c1NC(=O)c1ccccc1F do in these assays?
LDHA inh: -4.0

How did Cc1cc(C)cc(NC(=O)CCCSc2nc3ccccc3[nH]2)c1 do in these assays?
DT40 TDP1 no CPT: inconclusive; IL1B secr inh: inconclusive; RORg inh: -1.8%; LDHA inh: 0.9; DT40 TDP1 CPT: inconclusive; Gal4-VP16 FLuc: -3.9%

Results for C/C(=N\NC(=O)c1ccc(CN2CCc3ccccc3C2)cc1)c1ccccc1O ?
DT40 TDP1 no CPT: 8.2µM*; IL1B secr inh: 163.3; RORg inh: 0.891µM*; LDHA inh: -1.9; DT40 TDP1 CPT: 11.6µM*; Gal4-VP16 FLuc: 2.51µM*

What do the screens show for `CCOc1ccc(CNC(=O)c2cccc(NC(=O)N3CCSc4ncccc43)c2)cc1`?
DT40 TDP1 no CPT: 23.1µM*; LDHA inh: 3.7; DT40 TDP1 CPT: inconclusive

How did CCc1n[nH]c(=S)n1/N=C/c1ccccn1 do in these assays?
DT40 TDP1 no CPT: -20.5%; IL1B secr inh: -9.4; RORg inh: 2.3%; LDHA inh: -2.0; DT40 TDP1 CPT: 5.4%; Gal4-VP16 FLuc: -2.9%

How did COc1ccc(N(CC(=O)Nc2ccc(Cl)cc2C)S(=O)(=O)c2ccccc2)c(OC)c1 do in these assays?
DT40 TDP1 no CPT: 18.4µM*; LDHA inh: 2.8; DT40 TDP1 CPT: inconclusive

How did COc1ccccc1Nc1nc(C)nc2c1oc1ccccc12 do in these assays?
DT40 TDP1 no CPT: 9.2µM*; IL1B secr inh: 5.6; RORg inh: -33.3%; LDHA inh: -1.0; DT40 TDP1 CPT: 14.6µM*; Gal4-VP16 FLuc: 7.6%

Results for CN1CCN(C(=O)CN2CCN(C(C(=O)O)c3cn(CC(=O)O)c4cc(Cl)ccc34)CC2)CC1 (stereo not drawn) ?
LDHA inh: 12.0

Results for CCOc1ccccc1C(=O)NC(C(=O)N(C)Cc1ccc2c(c1)OCO2)C(C)C (stereo not drawn) ?
DT40 TDP1 no CPT: inconclusive; IL1B secr inh: 18.3; LDHA inh: -12.3; DT40 TDP1 CPT: 18.4µM*

Results for COc1ccc(C(O)(C2CCCCC2)C(CN2CCCCC2)c2ccccc2)cc1 (stereo not drawn) ?
LDHA inh: 1.7

Results for CN1C[C@@H]2[C@@H]3C(=O)N(Cc4ccccc4)C(=O)[C@@H]3[C@](Cc3ccccc3)(C1=O)N2C(=O)c1ccc(C(C)(C)C)cc1 ?
DT40 TDP1 no CPT: 16.4µM*; IL1B secr inh: -88.5*; LDHA inh: -1.5; DT40 TDP1 CPT: 16.4µM*

What do the screens show for `Cc1ccc(Cl)cc1N1CCN(C(=S)NCCc2ccccc2)CC1`?
DT40 TDP1 no CPT: inconclusive; IL1B secr inh: 6.0; RORg inh: inconclusive; LDHA inh: 1.4; DT40 TDP1 CPT: inconclusive; Gal4-VP16 FLuc: inconclusive

Results for CS(=O)(=O)c1cccc(C(=O)Nc2ccc(S(=O)(=O)N3CCCCC3)cc2)c1 ?
DT40 TDP1 no CPT: 18.4µM*; IL1B secr inh: 11.2; LDHA inh: -2.3; DT40 TDP1 CPT: 10.3µM*

How did CC(Oc1ccc(C#N)cc1)C(=O)c1cccc(Cl)c1 (stereo not drawn) do in these assays?
LDHA inh: -1.6

What do the screens show for `Cc1c(/C=C/C(=O)c2ccc(Cl)s2)cnn1C`?
DT40 TDP1 no CPT: inconclusive; IL1B secr inh: -9.2; RORg inh: -26.0%; LDHA inh: -5.8; DT40 TDP1 CPT: -26.6%; Gal4-VP16 FLuc: inconclusive

Results for COc1ccc(NC(=O)C2CCCN(c3ncnc4onc(-c5ccc(F)cc5)c34)C2)cc1 (stereo not drawn) ?
DT40 TDP1 no CPT: inconclusive; IL1B secr inh: 0.1; RORg inh: -17.1%; LDHA inh: -12.1; DT40 TDP1 CPT: inconclusive; Gal4-VP16 FLuc: 5.1%

How did CC(=O)N1c2ccc(C)cc2C(c2ccccc2)CC1C (stereo not drawn) do in these assays?
DT40 TDP1 no CPT: inconclusive; IL1B secr inh: -55.4*; RORg inh: inconclusive; LDHA inh: 0.2; DT40 TDP1 CPT: inconclusive; Gal4-VP16 FLuc: 21.5%

How did CCOC(=O)C1CCN([C@H]2CS(=O)(=O)C[C@@H]2S(=O)(=O)c2ccc(F)c(C)c2)CC1 do in these assays?
LDHA inh: -1.5

How did Cc1cccc(NC(=O)CC2Nc3cccc4cccc(c34)NC2=O)c1 (stereo not drawn) do in these assays?
DT40 TDP1 no CPT: inconclusive; IL1B secr inh: 10.2; RORg inh: 31.1%; LDHA inh: 21.6; DT40 TDP1 CPT: 16.4µM*; Gal4-VP16 FLuc: -1.2%

What do the screens show for `COc1ccc(NC(=O)C2CC(c3ccc(OC)c(OC)c3)=NO2)cc1` (stereo not drawn)?
LDHA inh: 3.6

Results for CC(=O)c1c(C)[nH]c(C(=O)CSc2nnc(C3CCCCC3)n2N)c1C ?
DT40 TDP1 no CPT: 13µM*; IL1B secr inh: 14.9; RORg inh: 6.8%; LDHA inh: 5.9; DT40 TDP1 CPT: 18.4µM*; Gal4-VP16 FLuc: -3.7%

Results for CCOc1ccc(-n2c(C)nc3c(cnn3-c3ccc(Cl)cc3)c2=O)cc1 ?
DT40 TDP1 no CPT: -21.2%; IL1B secr inh: 24.5; RORg inh: -2.3%; LDHA inh: -3.7; DT40 TDP1 CPT: -11.9%; Gal4-VP16 FLuc: -2.4%

What do the screens show for `CCc1nc2ccccc2c(C(=O)OCC(=O)NC(N)=O)c1C`?
LDHA inh: 1.0

How did CN1CCN(C(CNCC(O)COC2CCCc3ccccc32)c2cccs2)CC1 (stereo not drawn) do in these assays?
LDHA inh: 6.7
